Experimental data from PubChem BioAssay.
Values without a mark were called inactive. Active and inactive are the calls of the source.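 How the source made its calls, unless noted: active means mean inhibition above 46.5%, the solvent-only control mean plus 3 SD; inactive means the rest.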

Tests used:
[1] = molecular target: Nuclear receptor coactivator 3 (Homo sapiens) (UniProt Q9Y6Q9); assay: SRC3 coactivator transcriptional activity inhibitors, confirmation, cell-based, luminescence, quadruplicate (AID 588792;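 active means mean inhibition over 43.08%, the solvent-only control mean plus 3 SD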;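 further: 0% = DMSO treated cells and 100% = gossypol at 36 µM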); conditions: HEK293 GAL4-SRC3 luciferase reporter, at 3.6 µM, stronger effect = higher value
Nuclear receptor coactivator 3 (Homo sapiens), sequence (Q9Y6Q9 whole entry, looked up, the tested form may be a part): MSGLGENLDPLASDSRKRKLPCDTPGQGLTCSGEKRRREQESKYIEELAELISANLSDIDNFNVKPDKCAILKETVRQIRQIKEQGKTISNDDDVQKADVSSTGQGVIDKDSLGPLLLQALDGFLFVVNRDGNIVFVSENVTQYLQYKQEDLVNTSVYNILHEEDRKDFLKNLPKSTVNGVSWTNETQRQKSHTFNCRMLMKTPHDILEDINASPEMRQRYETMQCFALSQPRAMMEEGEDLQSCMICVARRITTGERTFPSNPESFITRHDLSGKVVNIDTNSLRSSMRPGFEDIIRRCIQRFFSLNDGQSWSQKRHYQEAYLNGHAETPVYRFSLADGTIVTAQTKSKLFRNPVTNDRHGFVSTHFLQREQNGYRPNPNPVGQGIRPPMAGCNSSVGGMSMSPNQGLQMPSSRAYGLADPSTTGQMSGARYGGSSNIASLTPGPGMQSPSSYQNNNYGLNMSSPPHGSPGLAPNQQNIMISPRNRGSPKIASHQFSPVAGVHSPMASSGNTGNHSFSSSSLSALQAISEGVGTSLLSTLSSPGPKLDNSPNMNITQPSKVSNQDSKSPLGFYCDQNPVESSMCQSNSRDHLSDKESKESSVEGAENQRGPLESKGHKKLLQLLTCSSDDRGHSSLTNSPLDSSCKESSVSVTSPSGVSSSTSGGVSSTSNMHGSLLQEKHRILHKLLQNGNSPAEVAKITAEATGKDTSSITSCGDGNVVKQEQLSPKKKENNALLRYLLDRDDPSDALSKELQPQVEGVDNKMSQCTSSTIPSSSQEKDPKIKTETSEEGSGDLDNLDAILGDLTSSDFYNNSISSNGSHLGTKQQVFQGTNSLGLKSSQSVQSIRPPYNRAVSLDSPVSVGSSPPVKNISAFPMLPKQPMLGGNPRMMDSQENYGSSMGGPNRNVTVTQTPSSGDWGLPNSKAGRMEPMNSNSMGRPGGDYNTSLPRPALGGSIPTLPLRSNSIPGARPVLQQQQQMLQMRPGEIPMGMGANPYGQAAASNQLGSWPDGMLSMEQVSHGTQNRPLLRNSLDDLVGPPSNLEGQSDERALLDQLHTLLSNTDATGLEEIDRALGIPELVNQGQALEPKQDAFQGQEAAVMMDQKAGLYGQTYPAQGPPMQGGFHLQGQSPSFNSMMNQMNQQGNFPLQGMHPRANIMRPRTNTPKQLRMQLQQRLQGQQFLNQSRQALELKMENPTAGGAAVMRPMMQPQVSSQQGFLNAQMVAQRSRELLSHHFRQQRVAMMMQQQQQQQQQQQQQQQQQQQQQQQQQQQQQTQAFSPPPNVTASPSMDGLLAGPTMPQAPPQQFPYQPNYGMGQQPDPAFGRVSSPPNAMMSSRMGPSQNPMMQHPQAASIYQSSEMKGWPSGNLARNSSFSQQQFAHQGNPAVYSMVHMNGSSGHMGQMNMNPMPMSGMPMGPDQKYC

[2] = test system: transactivating tegument protein VP16 (Human herpesvirus 1), Gal4-VP16 luciferase reporter; assay: VP16 transactivation inhibitors, counter-screen for SRC3 inhibitor project, cell-based, luminescence, high throughput (AID 588794; in the data active means inhibition above about 30%); conditions: mammalian cells, VP16-driven luciferase reporter luminescence; at 3.6 µM; stronger effect = higher value
[3] = molecular target: Nuclear receptor coactivator 1 (Homo sapiens) (UniProt Q15788); assay: SRC1 coactivator transcriptional activity inhibitors, confirmation, cell-based, luminescence, quadruplicate (AID 588820;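 active means mean inhibition above 46.68%, the untreated control wells mean plus 3 SD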;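 further: 0% = DMSO wells and 100% = gossypol 36 µM treated wells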); conditions: HEK293 GAL4-SRC1 luciferase reporter, at 3.6 µM, stronger effect = higher value
Nuclear receptor coactivator 1 (Homo sapiens), sequence (Q15788 whole entry, looked up, the tested form may be a part): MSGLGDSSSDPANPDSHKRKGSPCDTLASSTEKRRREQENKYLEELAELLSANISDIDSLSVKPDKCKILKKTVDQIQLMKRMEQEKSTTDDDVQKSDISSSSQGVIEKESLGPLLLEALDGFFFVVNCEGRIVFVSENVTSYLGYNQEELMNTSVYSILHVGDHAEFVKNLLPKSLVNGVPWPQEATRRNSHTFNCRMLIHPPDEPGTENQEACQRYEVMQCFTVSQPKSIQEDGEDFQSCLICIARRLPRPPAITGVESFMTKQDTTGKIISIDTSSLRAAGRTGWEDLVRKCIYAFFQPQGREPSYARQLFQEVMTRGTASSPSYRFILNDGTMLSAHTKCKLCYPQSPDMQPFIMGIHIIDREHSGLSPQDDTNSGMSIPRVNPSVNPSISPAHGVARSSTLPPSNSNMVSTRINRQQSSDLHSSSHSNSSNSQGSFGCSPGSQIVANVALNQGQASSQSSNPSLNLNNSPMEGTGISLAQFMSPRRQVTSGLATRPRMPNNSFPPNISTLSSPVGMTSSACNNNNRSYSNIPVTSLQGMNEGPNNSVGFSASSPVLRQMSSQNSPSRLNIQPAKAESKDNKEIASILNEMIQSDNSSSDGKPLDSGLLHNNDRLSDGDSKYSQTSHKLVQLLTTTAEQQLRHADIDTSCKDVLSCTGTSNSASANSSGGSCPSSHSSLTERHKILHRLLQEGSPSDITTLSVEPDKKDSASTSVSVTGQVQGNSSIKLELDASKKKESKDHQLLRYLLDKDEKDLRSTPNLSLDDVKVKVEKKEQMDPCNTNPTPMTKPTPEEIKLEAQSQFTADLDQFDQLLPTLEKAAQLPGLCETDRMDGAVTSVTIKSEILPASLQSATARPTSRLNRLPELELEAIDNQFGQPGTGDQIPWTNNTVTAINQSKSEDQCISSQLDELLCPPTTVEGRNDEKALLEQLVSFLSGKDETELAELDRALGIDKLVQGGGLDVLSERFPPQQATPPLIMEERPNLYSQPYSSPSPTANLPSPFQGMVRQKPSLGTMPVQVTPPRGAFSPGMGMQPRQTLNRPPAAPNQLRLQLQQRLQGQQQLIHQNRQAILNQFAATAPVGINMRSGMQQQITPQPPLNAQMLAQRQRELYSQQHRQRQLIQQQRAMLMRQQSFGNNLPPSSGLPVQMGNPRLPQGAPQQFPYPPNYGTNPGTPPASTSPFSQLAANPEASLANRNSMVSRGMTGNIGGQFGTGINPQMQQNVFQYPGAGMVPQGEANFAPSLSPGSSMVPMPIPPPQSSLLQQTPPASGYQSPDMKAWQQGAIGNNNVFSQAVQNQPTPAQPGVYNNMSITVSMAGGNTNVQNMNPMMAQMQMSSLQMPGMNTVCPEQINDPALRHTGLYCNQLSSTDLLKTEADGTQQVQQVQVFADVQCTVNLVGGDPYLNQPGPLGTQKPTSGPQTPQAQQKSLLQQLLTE

[4] = VP16 transactivation inhibitors, counter-screen for SRC1 inhibitor project, cell-based, luminescence, high throughput (AID 588824; in the data active means inhibition above about 25%); conditions: cell-based VP16 transactivation luciferase luminescence; at 3.6 µM; stronger effect = higher value
[5] = test system: transactivating tegument protein VP16 (Human herpesvirus 1); assay: VP16 transactivation reporter inhibitors, counter-screen for SRC2 inhibitor project, cell-based, luminescence, single concentration (AID 652007; in the data active means inhibition above about 36%); conditions: cell-based VP16 transactivation luciferase reporter, at 8.9 µM, stronger effect = higher value
[6] = molecular target: Nuclear receptor coactivator 2 (Homo sapiens) (UniProt Q15596); assay: SRC2 coactivator transcriptional activity inhibitors, confirmation, cell-based, luminescence, HEK293, triplicate (AID 652008); conditions: HEK293 GAL4-SRC2 luciferase reporter, at 8.9 µM, stronger effect = higher value;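 further: 0% = DMSO-treated cells and 100% = Gossypol at 36 µM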
Nuclear receptor coactivator 2 (Homo sapiens), sequence (Q15596 whole entry, looked up, the tested form may be a part): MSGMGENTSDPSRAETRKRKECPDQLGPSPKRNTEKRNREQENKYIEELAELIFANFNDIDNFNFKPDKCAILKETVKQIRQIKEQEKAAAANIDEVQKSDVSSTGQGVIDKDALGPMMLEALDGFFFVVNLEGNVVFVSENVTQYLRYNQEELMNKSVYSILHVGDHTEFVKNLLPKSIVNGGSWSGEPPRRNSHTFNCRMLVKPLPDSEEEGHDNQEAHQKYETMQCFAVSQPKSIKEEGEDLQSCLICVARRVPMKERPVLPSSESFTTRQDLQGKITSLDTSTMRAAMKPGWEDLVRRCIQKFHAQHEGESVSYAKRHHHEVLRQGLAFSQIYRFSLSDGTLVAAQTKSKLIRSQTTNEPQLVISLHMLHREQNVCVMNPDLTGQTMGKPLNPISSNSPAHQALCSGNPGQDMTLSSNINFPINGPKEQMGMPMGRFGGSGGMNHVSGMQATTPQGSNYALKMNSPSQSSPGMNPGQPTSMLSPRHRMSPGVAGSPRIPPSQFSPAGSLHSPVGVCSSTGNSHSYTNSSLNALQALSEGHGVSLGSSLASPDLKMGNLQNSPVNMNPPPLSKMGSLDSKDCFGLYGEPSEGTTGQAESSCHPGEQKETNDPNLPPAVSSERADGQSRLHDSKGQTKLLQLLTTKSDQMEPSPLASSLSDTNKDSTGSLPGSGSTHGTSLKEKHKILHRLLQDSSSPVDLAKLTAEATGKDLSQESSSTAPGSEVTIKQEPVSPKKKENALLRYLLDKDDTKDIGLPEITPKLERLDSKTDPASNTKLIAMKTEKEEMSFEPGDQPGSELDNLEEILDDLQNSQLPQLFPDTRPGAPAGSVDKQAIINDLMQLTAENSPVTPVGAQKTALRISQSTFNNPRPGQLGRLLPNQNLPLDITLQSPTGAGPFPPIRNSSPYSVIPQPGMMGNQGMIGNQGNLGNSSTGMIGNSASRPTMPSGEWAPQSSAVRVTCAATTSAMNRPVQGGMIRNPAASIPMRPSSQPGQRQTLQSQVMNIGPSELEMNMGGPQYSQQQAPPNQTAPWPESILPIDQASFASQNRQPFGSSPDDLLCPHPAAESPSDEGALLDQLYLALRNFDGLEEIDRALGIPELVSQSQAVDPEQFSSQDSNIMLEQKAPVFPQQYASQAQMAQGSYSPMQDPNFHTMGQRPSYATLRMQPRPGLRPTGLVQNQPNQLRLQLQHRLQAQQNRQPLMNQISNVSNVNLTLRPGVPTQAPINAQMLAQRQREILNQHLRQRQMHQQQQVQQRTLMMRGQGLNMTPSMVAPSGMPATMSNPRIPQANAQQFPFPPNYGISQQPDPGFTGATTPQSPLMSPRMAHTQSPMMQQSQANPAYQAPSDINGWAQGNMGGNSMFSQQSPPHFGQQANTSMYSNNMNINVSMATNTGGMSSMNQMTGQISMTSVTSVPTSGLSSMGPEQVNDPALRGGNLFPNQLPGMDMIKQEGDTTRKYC

Row | Structure (SMILES) | inhibition [1] | inhibition [2] | inhibition [3] | inhibition [4] | inhibition [5] | inhibition [6]
1 | COc1ccc(Cc2nnc(N/N=C/c3ccccc3O)[nH]c2=O)cc1OC | 84.5% (active) | 77% (active) | 76.7% (active) | 82.6% (active) | 21.2% | 38.8%
2 | Cc1cc(C(=O)CN2C(=O)c3ccccc3S2(=O)=O)c(C)n1C(C)C | 31.4% | 24.3% | -24.8% | 12.9% | 29.6% | 59.6% (active)
3 | O=C1CCCCC1Sc1nnc(-c2ccc3c(c2)OCO3)o1 (centres undefined) | -5.91% | -22.1% | -129% | -49.6% | 34% | 53.1% (active)
4 | CCN(CC)c1ccc(/C=N/Nc2nc(C)cc(=O)[nH]2)c(O)c1 | 87.7% (active) | 78.7% (active) | 67.1% (active) | 74.3% (active) | -39.4% | 29.6%
5 | CC(C)(C)c1ccc(C(=O)NC(=S)Nc2nc3c(s2)CCCC3)cc1 | 20.4% | -9.66% | -33.4% | -47.4% | 0.2% | 34.8%
6 | CCCN1C=CC(=C2C(=O)c3ccccc3C2=O)C=C1 | 65.4% (active) | 51.3% (active) | -14.4% | 38% (active) | 80.3% (active) | 91.3% (active)
7 | O=[N+]([O-])c1ccc2ncnc(Nc3ccc4c(c3)OCCO4)c2c1 | 57.9% (active) | 44.4% (active) | 59.8% (active) | 33.3% (active) | 3.91% | 28.4%
8 | Cc1ccc2occ(/C=N/NC(=O)[C@@H](N)Cc3ccccc3)c(=O)c2c1 | 37.9% | 17% | 15.7% | 23.3% | 4.17% | 44.1%
9 | CC(C)(C)OC(=O)N1Cc2ccccc2C[C@H]1C(=O)NCC(=O)Nc1ccc2c(c1)OCCO2 | 28.9% | 1.92% | 5.58% | -7.64% | -3.02% | 52% (active)
10 | COc1ccc(CC(=O)Nc2cccc(-c3nnc(-c4ccccc4)o3)c2)cc1OC | 10.5% | 32.9% (active) | -12.5% | 41.1% (active) | 27.1% | 68.5% (active)
11 | c1ccc(CCc2nn3c(-c4ccncc4)nnc3s2)cc1 | 68.4% (active) | 47.2% (active) | 57.3% (active) | 41.1% (active) | 1.28% | 50.8% (active)
12 | Cc1nc2cc(N3CCN(C)CC3)c(NC(=O)Cc3ccccc3)cc2c(=O)n1Cc1ccccc1 | 17.6% | 10.3% | -11.5% | -3.19% | 4.08% | 34.5%
13 | C/C(=N\Nc1ncnc2sc(C)c(C)c12)c1ccccn1 | 63.2% (active) | 70.1% (active) | 18.5% | 50.4% (active) | -48.8% | 1.02%
14 | Cc1ccc2nc(C(F)(F)F)c(C#N)c(N)c2c1 | 48.2% (active) | 9.27% | 27.6% | 2.5% | 1.92% | 50.1% (active)
15 | Brc1ccc2ncnc(Nc3ccc(N4CCOCC4)cc3)c2c1 | 57.9% (active) | 31.9% (active) | 59.7% (active) | 35.3% (active) | -2.24% | 39.9%
16 | OCCN(CCO)CC(O)COc1ccc(C23CC4CC(CC(C4)C2)C3)cc1 (centres undefined) | 23.8% | 18.7% | 15.1% | 8.76% | 61.9% (active) | 81.9% (active)
17 | CN1CCN(c2ccc(NC(=O)N3CCc4ccccc43)cc2)CC1 | 32.5% | 13.4% | -43.7% | -20.3% | -18.3% | 53.1% (active)
18 | C=Cc1ccc(CC2(C)C(=O)Nc3ccc(-c4cccnc4)cc32)cc1 (centres undefined) | 45.2% (active) | 38% (active) | 53.8% (active) | 31.1% (active) | 2.06% | 35%
19 | CCn1c(Oc2ccccc2C)nc2c1c(=O)n(C)c(=O)n2C | 51.9% (active) | 34.7% (active) | 51.5% (active) | 30.6% (active) | 14.5% | 40.9%
